In PubChem BioAssay:
Active and inactive are the calls of the source.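 The calls were made as follows, unless noted: active = visual image review flags a hit and inhibition of aggregation exceeds 20%; inconclusive = visual hit but inhibition at or below 20%; inactive = no hit on visual image review.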

Key:
[1] = inhibitors of TNFa-induced NFkB p65 translocation, primary screen, imaging, HUVEC, MLSMR starter and 10KST1 sets (AID 438;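 active = inhibition above 20% together with a positive visual image hit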;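 also: compound added about 3h40 before a 20 min TNFalpha stimulation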;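 as to inhibition: signal is the nuclear over cytoplasmic p65 intensity ratio per well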); conditions: HUVEC TNFa-induced p65 nuclear translocation; cell count: measured here: nuclei count (cytotoxicity indicator), at 2.08 µM; inhibition: at 2 µM, stronger effect = higher value, 0% TNFa-plus-vehicle, 100% no-TNFa wells
[2] = inhibitors of mutant huntingtin aggregation, primary screen, imaging, exon1htt(103Q)mCFP cells, high-content imaging (AID 483); conditions: exon1htt(103Q)mCFP cell line, aggregate imaging, at 2 µM; inhibition of aggregation: stronger effect = higher value; nuclei count: measured here: cell count, toxicity;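 also: compound exposure lasted 3 days before fixation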;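 as to nuclei count: percent of the per-plate median nuclei count of sample wells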
[3] = inhibitors of E-selectin induction by TNFa, primary screen, imaging, HUVEC, immunofluorescence, MLSMR starter and 10KST1 sets (AID 487;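 active = visually confirmed hit in the image check and inhibition above 20%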;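 as to inhibition: signal is fraction of cell area covered by stained E-selectin grains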;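 as to nuclei count: 100% = median nuclei count of all wells on the same plate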); conditions: HUVEC TNFalpha-induced E-selectin immunofluorescence imaging, at 2 µM; inhibition: stronger effect = higher value; nuclei count: measured here: cell number, toxicity
[4] = target: Voltage-gated potassium channel subunit beta-2 (Rattus norvegicus) (UniProt P62483); test: KvBeta enzyme negative modulators, primary screen, biochemical, NADPH fluorescence (AID 622;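 active = fluorescence slope higher than the sample average by over 3 SD, cut at about -0.22 in these data, passing the limit was not always enough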;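 also: slope of raw intensity against log time taken from 70 to 1610 s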); conditions: recombinant KvBeta, 4-cyanobenzaldehyde reduction, at 10 µM, stronger effect = higher value
Voltage-gated potassium channel subunit beta-2 (Rattus norvegicus), sequence (P62483 whole entry, looked up): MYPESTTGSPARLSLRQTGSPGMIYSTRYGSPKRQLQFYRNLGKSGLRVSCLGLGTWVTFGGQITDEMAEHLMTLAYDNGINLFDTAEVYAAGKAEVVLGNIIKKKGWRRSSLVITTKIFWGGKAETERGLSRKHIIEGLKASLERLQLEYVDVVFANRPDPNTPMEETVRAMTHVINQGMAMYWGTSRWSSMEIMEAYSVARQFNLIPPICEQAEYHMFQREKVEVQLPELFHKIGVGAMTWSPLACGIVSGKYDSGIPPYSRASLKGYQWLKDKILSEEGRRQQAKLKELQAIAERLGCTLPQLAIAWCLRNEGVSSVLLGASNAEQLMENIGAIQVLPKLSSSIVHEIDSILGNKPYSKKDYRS

[5] = target: Voltage-gated potassium channel subunit beta-2 (Rattus norvegicus) (UniProt P62483); test: KvBeta positive modulators, primary screen, biochemical, NADPH fluorescence (AID 623;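 active = NADPH fluorescence slope more negative than the mean of all samples by about 3 SD, 99.7% confidence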;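 also: fluorescence intensity change per second fitted from 20 to 320 s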); conditions: Recombinant KvBeta, NADPH fluorescence decrease slope, 10 min; at 10 µM; stronger effect = lower value
[6] = target: Alpha-2C adrenergic receptor (Homo sapiens) (UniProt P18825); test: modulators of alpha2C/GIRK thallium flux, primary screen, cell-based, HEK293 alpha2C/GIRK1/2 (AID 624;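 active = fluorescence slope after compound addition differing from the mean of all screened samples at 99.7% confidence, in either direction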;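 also: slope of fluorescence ratio to pre-addition baseline per second over 15 to 24 s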); conditions: thallium flux BTC fluorescence, at 10 µM, actives lie on both sides
Alpha-2C adrenergic receptor (Homo sapiens), sequence (P18825 whole entry, looked up): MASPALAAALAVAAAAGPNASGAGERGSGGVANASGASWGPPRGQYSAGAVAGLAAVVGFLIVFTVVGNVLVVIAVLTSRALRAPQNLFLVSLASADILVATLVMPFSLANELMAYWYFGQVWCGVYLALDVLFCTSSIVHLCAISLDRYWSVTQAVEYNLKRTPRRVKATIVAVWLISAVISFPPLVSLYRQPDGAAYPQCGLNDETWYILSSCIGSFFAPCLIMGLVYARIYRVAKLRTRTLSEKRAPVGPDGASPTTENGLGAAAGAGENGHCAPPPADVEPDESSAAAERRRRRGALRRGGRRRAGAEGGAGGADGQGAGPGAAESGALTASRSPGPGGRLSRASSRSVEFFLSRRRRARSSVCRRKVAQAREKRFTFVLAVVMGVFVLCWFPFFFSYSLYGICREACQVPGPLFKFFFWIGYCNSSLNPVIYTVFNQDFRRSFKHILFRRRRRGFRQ

[7] = inhibitors of Sendai virus-induced IRF3 signaling, primary screen, TLR/RLR signaling modifier project, cell-based, Sendai virus stimulus, luciferase, 10K MLSCN set (AID 602276;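 active = inhibition at or above 50% at 10 µM; inactive = inhibition below 50%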;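 also: firefly luciferase from ISG56 promoter only with Renilla not read in this screen; 0% = Sendai virus plus DMSO and 100% = medium plus DMSO without virus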); conditions: HEK293 RL24 IRF3 luciferase reporter, at 10 µM, stronger effect = higher value
[8] = inhibitors of poly I:C-induced TLR3 signaling, primary screen, cell-based, poly I:C stimulus, luciferase, 10K MLSCN set (AID 602277;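 active = inhibition of the reporter signal at or above 50%; inactive = inhibition below 50%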); conditions: HEK293-TLR3 RL24 IRF3 luciferase reporter, at 10 µM, stronger effect = higher value

SMILES	cell count [1]	inhibition [1]	inhibition of aggregation [2]	nuclei count [2] [%]	inhibition [3]	nuclei count [3] [%]	fluorescence slope [4]	NADPH fluorescence slope [5]	slope [6]	inhibition [7]	inhibition [8]
CCOC(=O)Cn1c(N2CCOCC2)nc2c1c(=O)[nH]c(=O)n2C	673	-8.7% (inactive)	-18.2% (inactive)	118	-0.1% (inactive)	107	-0.415 (inactive)	-6.2e-05 (inactive)	0.00268 (inactive)	9.13% (inactive)	21.5% (inactive)
CC1(C(=O)NC2CCCCC2)CCC(=O)N1Cc1cccs1 (stereo not drawn)	803	-0.6% (inactive)	1.4% (inactive)	104	-78.3% (inactive)	130	-0.594 (inactive)	-2.7e-05 (inactive)	0.00547 (inactive)	-11.7% (inactive)	12.6% (inactive)
COc1ccc2cc(CN(Cc3ccco3)C(c3nnnn3C3CCCCC3)C(C)C)c(=O)[nH]c2c1 (stereo not drawn)	325	1.6% (inactive)	2.5% (inactive)	119	-147% (inactive)	125	-0.451 (inactive)	5.5e-07 (inactive)	0.00859 (inactive)	11.1% (inactive)	-3.61% (inactive)
Cc1ccc(-c2cc(C(F)F)n3ncc(C(=O)N4CCN(c5ccccn5)CC4)c3n2)cc1	829	-1.7% (inactive)	9.3% (inactive)	85.3	-56.7% (inactive)	120	-0.514 (inactive)	-3e-05 (inactive)	0.00598 (inactive)	17.4% (inactive)	42.8% (inactive)
O=C(NCc1cccs1)C1CC(c2ccccc2O)=NO1 (stereo not drawn)	347	1.7% (inactive)	-11.8% (inactive)	104	-122% (inactive)	108	-0.601 (inactive)	-2.2e-05 (inactive)	0.00342 (inactive)	12.7% (inactive)	67.7% (active)
CCOC(=O)c1ccc(NS(=O)C23CC4CC(CC(C4)C2)C3)cc1 (stereo not drawn)	406	-1.1% (inactive)	-7.1% (inactive)	111	-53.8% (inactive)	134	-0.458 (inactive)	-9e-06 (inactive)	0.00476 (inactive)	-1.97% (inactive)	6.33% (inactive)
COc1ccc(N2C(=O)C3C4C=CC(C4)C3C2=O)nn1 (stereo not drawn)	719	-5.5% (inactive)	-9.5% (inactive)	100	-182% (inactive)	142	-0.44 (inactive)	-0.000108 (inactive)	0.00628 (inactive)	11.4% (inactive)	23.1% (inactive)
O=C(CSc1nnc(-c2ccccc2)o1)N1CCc2ccccc2C1	400	-4.2% (inactive)	2.7% (inactive)	101	-104% (inactive)	121	-0.382 (inactive)	-6.2e-05 (inactive)	0.00577 (inactive)	7.64% (inactive)	22.9% (inactive)
CC1CCN(S(=O)(=O)c2ccc3[nH]c(=O)cc(C(=O)O)c3c2)CC1	323	-20.8% (inactive)	8.5% (inactive)	129	-20% (inactive)	104	-0.463 (inactive)	-0.000161 (inactive)	0.00662 (inactive)	-2.34% (inactive)	13% (inactive)
Cc1ccc(-c2nnc3c4ccccc4c(C)nn23)cc1S(=O)(=O)N1CCN(C)CC1	640	7.2% (inactive)	3.8% (inactive)	96.2	11.3% (inactive)	81.2	-0.592 (inactive)	-2.9e-05 (inactive)	0.00436 (inactive)	13.3% (inactive)	30.7% (inactive)
COC(=O)c1ccc(C(=O)OC)c(NC(=O)Nc2ccc3c(c2)OCO3)c1	279	-7.1% (inactive)	2.1% (inactive)	94.2	-15.8% (inactive)	95.1	-0.417 (inactive)	7.6e-06 (inactive)	0.00311 (inactive)	-24.9% (inactive)	-44.2% (inactive)
CCCC(=O)Nc1cc(-c2nnc(OC)c3ccccc23)ccc1N1CCOCC1	385	-9.8% (inactive)	-2% (inactive)	105	-14.8% (inactive)	112	-0.522 (inactive)	-3.3e-06 (inactive)	0.00489 (inactive)	22.9% (inactive)	27.2% (inactive)
CCc1nnc(NC(=O)CSc2nnc(-c3ccoc3C)n2CC(C)C)s1	714	3.2% (inactive)	-3.8% (inactive)	110	15.4% (inactive)	91	-0.367 (inactive)	4.9e-06 (inactive)	0.0051 (inactive)	16.7% (inactive)	15.3% (inactive)
CCCOc1cccc(NC(=O)c2c(-c3ccccc3)noc2C)c1	515	2% (inactive)	7.5% (inactive)	92.7	-32% (inactive)	116	-0.534 (inactive)	5.8e-06 (inactive)	0.00598 (inactive)	12.6% (inactive)	18% (inactive)
CCOC(=O)N1CCC(N2C(=O)c3ccccc3C2Nc2cccnc2)CC1 (stereo not drawn)	592	-4.5% (inactive)	-28.1% (inactive)	100	-11.7% (inactive)	117	-0.6 (inactive)	4.7e-06 (inactive)	0.00694 (inactive)	7.61% (inactive)	-4.54% (inactive)
Cn1cccc1Cc1nnc(SCC(=O)Nc2ccccc2F)n1CCc1ccccc1	614	-7.4% (inactive)	7.5% (inactive)	92.6	-52.6% (inactive)	103	-0.619 (inactive)	1.5e-05 (inactive)	0.00629 (inactive)	3.46% (inactive)	10.1% (inactive)
NC(=O)C1CCN(c2nc(-c3ccccc3)nc3ccccc23)CC1	554	-15.4% (inactive)	2% (inactive)	116	49.5% (inactive)	92.8	-0.46 (inactive)	-6.1e-05 (inactive)	0.00467 (inactive)	10% (inactive)	8.01% (inactive)
COc1ccccc1S(=O)(=O)Cc1ccc(C(=O)N2CCOCC2)o1	528	-7.1% (inactive)	29% (inactive)	86.6	-67.1% (inactive)	107	-0.428 (inactive)	-5.8e-05 (inactive)	0.00635 (inactive)	1.72% (inactive)	33.5% (inactive)
CC(=O)Nc1ccc(NC(=O)C(C)Oc2ccccc2F)cc1 (stereo not drawn)	321	3.9% (inactive)	9.4% (inactive)	104	4.3% (inactive)	112	-0.65 (inactive)	1.9e-05 (inactive)	0.00945 (inactive)	9.2% (inactive)	12.4% (inactive)
NC(=O)CSCc1ccc(Br)cc1	313	8.3% (inactive)	12.7% (inactive)	91.7	-103% (inactive)	105	-0.579 (inactive)	-5e-05 (inactive)	0.00494 (inactive)	11.5% (inactive)	13.5% (inactive)
CC1(C)Cc2c(c(=S)nc(-c3ccccc3)n2CCO)CO1	278	-0.5% (inactive)	19% (inactive)	109	41.7% (inactive)	93.9	-0.501 (inactive)	-5.3e-05 (inactive)	0.006 (inactive)	8.44% (inactive)	23.5% (inactive)
NC(=O)C1CCN(C(=O)c2cc3n(n2)C(C(F)(F)F)CC(c2ccco2)N3)CC1 (stereo not drawn)	537	-5.4% (inactive)	2.5% (inactive)	93.4	-83.5% (inactive)	100	-0.543 (inactive)	1.2e-05 (inactive)	0.00594 (inactive)	18.6% (inactive)	24.2% (inactive)
CCn1c(SCC(=O)N2c3ccccc3CCc3ccccc32)nc2c1c(=O)n(C)c(=O)n2C	706	-3.2% (inactive)	25.6% (inactive)	80.2	-2.5% (inactive)	131	-0.516 (inactive)	-8.1e-05 (inactive)	0.0052 (inactive)	5.5% (inactive)	16.2% (inactive)
O=C(NCC(c1cccnc1)N1CCN(c2ccc(F)cc2)CC1)OCc1ccccc1 (stereo not drawn)	568	-6.4% (inactive)	-3.7% (inactive)	128	-34.3% (inactive)	126	-0.605 (inactive)	7e-06 (inactive)	0.00599 (inactive)	17.1% (inactive)	1.38% (inactive)
CCn1c(SCc2nc(-c3cccs3)no2)nnc1-c1c[nH]c2ccccc12	296	3.4% (inactive)	1.2% (inactive)	82.9	-1.6% (inactive)	102	-0.34 (inactive)	1.2e-05 (inactive)	0.0036 (inactive)	10.2% (inactive)	13.6% (inactive)
O=S1(=O)CCC(N=Cc2cc(Br)ccc2O)C1 (stereo not drawn)	500	-13.1% (inactive)	32.5% (inactive)	76.6	18% (inactive)	97.7	-0.498 (inactive)	-4e-05 (inactive)	0.0045 (inactive)	17.3% (inactive)	22.5% (inactive)
COc1ccc(CNC(=O)C(c2ccco2)N(Cc2cccs2)C(=O)Cc2cccs2)cc1 (stereo not drawn)	658	9.5% (inactive)	-14.3% (inactive)	107	-44.5% (inactive)	105	-0.6 (inactive)	-8.4e-06 (inactive)	0.00565 (inactive)	13.1% (inactive)	28.3% (inactive)
Cc1cc(OCC(=O)N2CCOCC2)cc2oc(=O)c3ccccc3c12	352	6.7% (inactive)	-9.5% (inactive)	90.7	3.4% (inactive)	124	-0.329 (inactive)	2.7e-05 (inactive)	0.00625 (inactive)	-4.13% (inactive)	-8.03% (inactive)
